In PubChem BioAssay:
A number with no mark means an inactive call. No rule for the calls is given here.

biological target: Pantothenate synthetase (Mycobacterium tuberculosis (strain ATCC 25618 / H37Rv)) (UniProt P9WIL5); experiment: Recombinant Mtb pantothenate synthetase (PanC) inhibitors, coupled enzyme, confirmatory (AID 375); details: coupled enzyme assay; at 10 µM, stronger effect = higher value;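 also: 0% = full reaction with vehicle and 100% = no enzyme background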
Sequence (P9WIL5 whole entry, looked up): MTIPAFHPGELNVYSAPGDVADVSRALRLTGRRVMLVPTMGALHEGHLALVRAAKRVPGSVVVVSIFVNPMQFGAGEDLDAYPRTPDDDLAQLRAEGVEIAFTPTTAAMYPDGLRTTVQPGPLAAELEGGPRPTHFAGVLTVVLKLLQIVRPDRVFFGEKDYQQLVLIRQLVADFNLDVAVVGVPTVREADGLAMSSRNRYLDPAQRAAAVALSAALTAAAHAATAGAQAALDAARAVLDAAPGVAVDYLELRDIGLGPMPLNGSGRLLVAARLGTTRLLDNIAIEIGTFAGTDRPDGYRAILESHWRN

| Compound | inhibition [%] |
| --- | --- |
| CC(NC(=O)c1ccc(F)cc1)C(c1cccs1)N1CCN(C)CC1 (stereo not given) | 3 |
| CC(=O)Nc1c(C(=O)O)[nH]c2ccccc12 | 0 |
| Cc1cc(C)c2c(n1)nn1c(N3CCOCC3)cc(C)nc21 | 0 |
| Oc1ccc(-c2onc(C(F)(F)F)c2-c2cscn2)c(O)c1 | 2 |
| COc1cccc(NC(=O)N2CCC(N3CCCCC3)CC2)c1 | 0 |
| COc1ccccc1N1CCN(c2cc(N3CCCC3)nc(C)n2)CC1 | 0 |
| C[C@@H]1CCC[C@H](C)N1NC(=O)c1ccc(Cl)c(S(N)(=O)=O)c1 | 0 |
| Cc1ccc(-n2ncc3c(=O)[nH]c(SCC(=O)N4CCN(c5ccccc5)CC4)nc32)cc1 | 0 |
| CCSc1nc2c(c(=O)[nH]1)C(c1cccnc1)C(C(=O)OC(C)C)=C(C)N2 (stereo not given) | 0 |
| Cc1ccc(S(=O)(=O)NC(C)C(=O)Nc2ccc(C(N)=O)cc2)cc1 (stereo not given) | 0 |
| Cn1c(=O)c(C(=O)Nc2cccnc2)c(O)c2ccccc21 | 5 |
| Cc1ccc(NC(=O)CSc2nnc(CNC(=O)c3c(F)cccc3Cl)o2)cc1 | 3 |
| Cc1c(O)c(CN2CCCC(C)C2)cc2c3c(c(=O)oc12)CCC3 (stereo not given) | 9 |
| CC(C)Cc1nnc(NC(=O)CCC(=O)N2CCOCC2)s1 | 0 |
| COC(=O)CC1SCCNC1=O (stereo not given) | 0 |
| COc1ccc(CCN(Cc2cc3cccc(C)c3[nH]c2=O)C(=O)N2CCCC2)cc1OC | 0 |
| Cc1cc(NC(=O)CSc2ccc(Cl)cc2)no1 | 0 |
| NC(=O)c1c(NC(=O)CSc2nnc(-c3ccco3)n2-c2ccccc2)sc2c1CCC2 | 0 |
| O=C(CCCn1c(=O)c2sccc2n(CC(=O)NCc2ccco2)c1=O)NCc1ccco1 | 0 |
| COc1ccccc1C(=O)NC(C)C(c1cccs1)N1CCN(C)CC1 (stereo not given) | 3 |

| Compound | inhibition [%] |
| --- | --- |
| CCc1ccc(N2CC34C=CC(O3)C(C(=O)OC)C4C2=O)cc1 (stereo not given) | 0 |
| CCCc1nnc2n1N=C(c1ccc(OC)c(OC)c1)CS2 | 0 |
| O=C(COc1ccc(S(=O)(=O)NC2CCCCC2)cc1)NCc1ccccn1 | 0 |
| Cn1cccc1C1NC(=O)c2c(sc3c2CCC(C(C)(C)C)C3)N1 (stereo not given) | 3 |
| CC(C)OC(=O)c1ccc(OC(=O)c2cccnc2)cc1 | 0 |
| Cc1cccc(NC(=O)c2ccc(S(=O)(=O)N(C)C)cc2)n1 | 0 |
| O=C(CCS(=O)(=O)c1cccc2nsnc12)N1CCN(Cc2ccc3c(c2)OCO3)CC1 | 0 |
| Cc1ccc(CNC(=O)C2CCN(S(=O)(=O)c3cccs3)CC2)o1 | 0 |
| Cc1ccc(NC(=O)CSc2nnc(CSc3nc(C)cc(C)n3)n2Cc2ccco2)c(C)c1 | 0 |
| COC(=O)c1cc(NC(=O)C2CC=CCC2C(=O)O)cc(C(=O)OC)c1 (stereo not given) | 3 |
| CN(C)CCCN1c2ccccc2Sc2ccc(C(F)(F)F)cc21 | 0 |
| O=C(O)c1[nH]nc2c1COc1ccccc1-2 | 6 |
| Cc1ccc(-c2cc(C(=O)Nc3cc(C)on3)c3ccccc3n2)c(C)c1 | 0 |
| CCOC(=O)c1[nH]c2cc(OC)c(OC)cc2c1NC(=O)C(C)N1CCN(Cc2ccccc2)CC1 (stereo not given) | 1 |
| CCC(=O)Nc1cc(C)c(NC(=O)C23CC4CC(CC(C4)C2)C3)cn1 | 5 |
| COc1ccc(/C(O)=C2\C(=O)C(=O)N(c3cc(C)on3)C2c2ccccc2OC)cc1 (stereo not given) | 0 |
| Cc1nc2cc(-n3ccc(=O)cc3)ccc2n1-c1ccccc1 | 2 |
| O=C(NCCN1CCCC1)C1COc2ccccc2O1 (stereo not given) | 3 |
| O=C(c1cccs1)N(Cc1ccco1)Cc1cc2ccccc2[nH]c1=O | 0 |
| O=C(CN1CCC(n2nnc3cc(F)ccc32)CC1)Nc1ccc2c(c1)CCC2 | 0 |
